A selection: hits, their analogues and other compounds. The true share with any hit is near 2.9%.
S1P4 agonist = agonists of human S1P4 receptor; O95977; S1P4-expressing cell line, agonist reporter assay; activation, % at 4.98 µM; 220,000 tested, 0.35% active; in the data active means activation above about 11%;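 further: 0% = DMSO vehicle and 100% = reference agonist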
Hsp70 act = transcriptional activators of Hsp70; HeLa Hsp70 promoter luciferase reporter, luminescence; scaled: vehicle 0, proteasome-inhibitor control 100%; activation, % at 10 µM; 200,000 tested, 0.04% active; AID 1203;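 active means activation above the mean across all tested compounds plus 3 SD, cutoff set per campaign, cut at about 5.5% in these data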;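 further: 100% = MG132 at 30 µM as the positive control and 0% = DMSO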
S1P3 antagonist = blocks the human S1P3 receptor | Q99500 | CHO S1P3 NFAT-BLA reporter, FRET fluorescence, antagonist mode | 170,000 tested, 0.27% active | AID 485 | inhibition, % at 4.98 µM;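 active means inhibition above the plate cutoff, the mean inhibition of test wells on that plate plus 3 SD, cut at about 28% in these data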;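 further: cells challenged with S1P at its EC80 of 0.8 µM; blue over green emission ratio from cleaved BLA substrate after 4 h stimulation; 0% = S1P-stimulated wells and 100% = unstimulated DMSO-only wells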
Target sequence (Q99500 whole entry, looked up): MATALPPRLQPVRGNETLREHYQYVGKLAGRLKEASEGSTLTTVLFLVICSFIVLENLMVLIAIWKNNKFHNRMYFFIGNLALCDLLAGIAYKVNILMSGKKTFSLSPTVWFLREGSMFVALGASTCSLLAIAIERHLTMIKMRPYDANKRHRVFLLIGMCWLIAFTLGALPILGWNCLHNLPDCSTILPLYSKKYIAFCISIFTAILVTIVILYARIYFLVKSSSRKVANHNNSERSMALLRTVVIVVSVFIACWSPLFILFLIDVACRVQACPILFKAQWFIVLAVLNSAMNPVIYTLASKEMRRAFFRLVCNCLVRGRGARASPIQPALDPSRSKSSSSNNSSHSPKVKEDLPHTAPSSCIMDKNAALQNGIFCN
S1P4 antagonist = human S1P4 receptor antagonism. O95977. S1P4-expressing cells, antagonist mode, reporter read-out. inhibition, % at 4.98 µM. 220,000 tested, 0.26% active; in the data active means inhibition above about 29%;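 further: 0% = wells stimulated with agonist and 100% = vehicle wells without agonist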
HSF1 inh = HSF1 inhibition; AID 2098; activity change, negative = inhibition, % at 7.5 µM (by protocol); 300,000 tested, 0.77% active; NIH3T3-HGL HSE-luciferase, MG132-induced, luminescence 8 h; stronger effect = lower value;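 active means more than half of replicate wells show activity change below -50%, luminescence cut by over half; inconclusive means some wells, but at most half, below -50%; inactive means no replicate well below -50%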;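 further: luciferase reports HSF-1 transcriptional activity via heat shock element; 0% = median of DMSO wells and -100% = zero luminescence signal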
HSF1 activator = increases HSF-1 driven luciferase reporter signal. 300,000 tested, 1.7% active. activation, % at 9 µM. NIH3T3-HGL HSF-1 luciferase reporter, MG132, 8 h; 100% = twice DMSO control signal;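 active means mean replicate activation of at least 50% with a set share of replicates each reaching 50%; inconclusive means only one of those two conditions met; inactive means mean below 50% and too few replicates reaching it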;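 further: 0% = median of the neutral control wells and 100% = twice that signal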
The depositor's hits bear a star.

How did CCN(CC)C(=O)CN1C(=O)/C(=C/c2ccccc2)SC1=S do in these assays?
S1P4 agonist: 1; S1P3 antagonist: 0; S1P4 antagonist: 9; HSF1 inh: -57*; HSF1 activator: -68

Results for CCOC(=O)NC(=O)C(=CNc1ccccc1C)C(=O)NC(=O)OCC ?
S1P4 agonist: 1; Hsp70 act: 0; S1P3 antagonist: 11; S1P4 antagonist: -23; HSF1 inh: -6; HSF1 activator: -3

What do the screens show for `COc1ccc(C(=O)NC2CC3CCCC(C2)N3Cc2ccccc2)cc1OC` (stereo not given)?
HSF1 inh: -2; HSF1 activator: -20

What do the screens show for `COc1ccc2nnc(-c3ccc(C(F)(F)F)cc3)n2n1`?
S1P4 agonist: 1; S1P3 antagonist: 8; S1P4 antagonist: -28; HSF1 inh: -89*; HSF1 activator: -91

How did NC(=O)c1ccccc1NC(=O)/C=C/c1c(Cl)cccc1Cl do in these assays?
S1P4 agonist: -3; Hsp70 act: 0; S1P4 antagonist: -14; HSF1 inh: 40; HSF1 activator: 83*

How did O=C(NC(=S)Nc1ccc2c(c1)OCCO2)c1ccccc1F do in these assays?
S1P4 agonist: 0; Hsp70 act: 0; S1P3 antagonist: -2; S1P4 antagonist: 25; HSF1 inh: 23; HSF1 activator: 86*

How did Cc1oc(-c2cccc(F)c2)nc1CN(Cc1ccccc1)C[C@@H]1CCC(=O)N1 do in these assays?
S1P4 agonist: -2; Hsp70 act: 0; S1P3 antagonist: -19; S1P4 antagonist: -31; HSF1 inh: -4; HSF1 activator: -23

Results for N#Cc1c(/N=C/c2ccc(Br)s2)sc2c1CCC2 ?
S1P4 agonist: -3; Hsp70 act: 0; S1P4 antagonist: -3

Results for COc1cc(/C=C/c2noc(-c3ccccc3O)n2)ccc1OC(C)=O ?
S1P4 agonist: 0; S1P3 antagonist: -19; S1P4 antagonist: 5; HSF1 inh: 15; HSF1 activator: 54*

How did O=[N+]([O-])c1c(Nc2ccc(O)cc2)cc(Cl)c2nonc12 do in these assays?
HSF1 inh: 122; HSF1 activator: 132*

What do the screens show for `COc1ccc(C(=O)N(C)C2CCCc3ccccc32)cc1OC1CCN(C(C)C)CC1` (stereo not given)?
HSF1 inh: -2; HSF1 activator: 29

Results for CC[n+]1c(/C=C/c2ccc(OC)c(OC)c2)ccc2ccccc21 ?
HSF1 inh: -25; HSF1 activator: -33

How did COc1ccc(NC(=O)N(Cc2ccc3c(c2)OCO3)C2CC(=O)N(c3ccc(OC)cc3)C2=O)cc1 (stereo not given) do in these assays?
S1P4 agonist: 2; Hsp70 act: 0; S1P4 antagonist: -4; HSF1 inh: -1; HSF1 activator: -17

Results for c1csc(CN2CCOCC2)c1 ?
S1P4 agonist: 1; Hsp70 act: 0; S1P4 antagonist: -15; HSF1 inh: 0; HSF1 activator: 8

Results for Cc1ccc(/C=N/N2CCOCC2)s1 ?
S1P4 agonist: 1; Hsp70 act: 0; S1P3 antagonist: 0; S1P4 antagonist: -4; HSF1 inh: 6; HSF1 activator: 23

What do the screens show for `Cc1nc(NC(=O)/C=C/c2ccco2)sc1C`?
S1P4 agonist: -1; Hsp70 act: 0; S1P3 antagonist: -9; S1P4 antagonist: -7; HSF1 inh: 27; HSF1 activator: 39

How did c1ccc(OCc2nc(-c3cccs3)no2)cc1 do in these assays?
S1P4 agonist: -2; Hsp70 act: 0; S1P4 antagonist: 9; HSF1 inh: 29; HSF1 activator: 59*

How did Cc1ccc(S(=O)(=O)N2c3ccccc3OCC2c2ccccc2)cc1 (stereo not given) do in these assays?
S1P4 agonist: 0; Hsp70 act: 0; S1P4 antagonist: -7; HSF1 inh: 5; HSF1 activator: 56*

What do the screens show for `COc1ccc2oc(=O)c(-c3nc4ccccc4o3)cc2c1`?
S1P4 agonist: 1; Hsp70 act: 0; S1P4 antagonist: -13; HSF1 inh: 3; HSF1 activator: 1

Results for O=C1NCCN1CCN1C(=O)c2ccccc2NC1c1ccccc1 (stereo not given) ?
S1P4 agonist: 2; S1P3 antagonist: 11; S1P4 antagonist: -13; HSF1 inh: 1; HSF1 activator: -7

What do the screens show for `CCN(CC)S(=O)(=O)c1ccc(C(=O)NCCOC(=O)c2ccc(F)cc2F)cc1`?
HSF1 inh: -2; HSF1 activator: -1

What do the screens show for `COC(=O)c1ccc(Nc2ncnc3c2cnn3-c2cccc(C)c2)cc1`?
S1P3 antagonist: 20; HSF1 inh: 5; HSF1 activator: 10
